Experimental data as given in PubChem BioAssay AID1542 (National Center for Advancing Translational Sciences (NCATS), 2009).
Records with an inconclusive call do not appear. Active and inactive are the calls of the source. Calls come from the whole dose curve; as a rule, active = well fitted curve in the direction sought with a large enough effect; inconclusive = small, poorly fitted or top-dose-only effect, or effect the other way, or another doubt; inactive = no such curve, though single readings can be large or run the other way.

Target: Pyruvate kinase PKM (Homo sapiens) (UniProt P14618)
Sequence (P14618 whole entry, looked up, canonical isoform): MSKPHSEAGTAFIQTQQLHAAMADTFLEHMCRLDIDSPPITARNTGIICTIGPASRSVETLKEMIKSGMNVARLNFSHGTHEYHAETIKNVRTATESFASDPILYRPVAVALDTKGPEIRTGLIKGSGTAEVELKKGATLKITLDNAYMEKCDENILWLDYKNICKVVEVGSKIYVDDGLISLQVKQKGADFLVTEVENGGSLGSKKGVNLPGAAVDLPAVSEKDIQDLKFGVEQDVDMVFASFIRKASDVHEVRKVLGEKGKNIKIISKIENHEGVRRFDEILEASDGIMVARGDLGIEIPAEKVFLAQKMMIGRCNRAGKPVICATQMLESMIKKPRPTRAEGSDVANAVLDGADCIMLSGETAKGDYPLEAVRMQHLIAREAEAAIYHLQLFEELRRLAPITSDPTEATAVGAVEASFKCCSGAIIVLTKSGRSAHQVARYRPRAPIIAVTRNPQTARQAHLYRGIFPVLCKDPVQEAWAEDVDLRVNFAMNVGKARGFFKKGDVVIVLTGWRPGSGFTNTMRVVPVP
Experiment: Secondary assay for Activators of Human Pyruvate Kinase M1 isoform
Settings: purified hPK-M1, LDH-coupled NADH fluorescence kinetic; series mostly up to 57.5 µM; activity change, positive = activation: at the top concentration
Source text: Confirmatory assay NIH Chemical Genomics Center [NCGC] Matthew G. Vander Heiden, M.D., Ph.D. [Harvard Medical School, 77 Avenue Louis Pasteur, Boston, MA 02115] NCGC Assay Overview: Human pyruvate kinase […] (hPK-M1)enzyme was supplied as a highly purified (>95% pure) preparation from Harvard Medical School and a secondary assay was used to evaluate compounds. This assay couples the formation of pyruvate from hPK-R using lactate dehydrogenase (LDH) and NADH. The depletion of NADH is followed in a fluorescent-based kinetic assay that follows the formation of pyruvate to lactate, as catalyzed LDH. Pyruvate kinase substrates, PEP and ADP, were present in the assay at 0.1 mM and 4 mM respectively. In this kinetic assay initial rates were determined by following the fluorescence of NADH depletion.
NCGC Assay Protocol Summary: Three uL of substrate mix (final concentration, 50 mM Tris-Cl pH 8.0, 200 mM KCl, 15 mM MgCl2, 0.1 mM PEP, 4.0 mM ADP, and 0.2 mM NADH) was dispensed into black-solid 1536 well plates. 23 nL of compounds were delivered by a pin tool and 1 uL of enzyme mix (final concentrations, 10 nM hPK-M1 and 1 uM of LDH) was added. Plates were immediately placed in ViewLux (Perkin Elmer) and NADH fluorescence was determined at 30 second exposure intervals for between 3 and 6 minutes. Data were normalized to the uninhibited controls.

Activity change, positive = activation, inactive:
COC(=O)c1cc(F)c(S(=O)(=O)N2CCN(S(=O)(=O)c3ccc4c(c3)OCCO4)CC2)cc1F -0.231%, Cc1cc2c(s1)c1cnn(Cc3ccccc3F)c(=O)c1n2C 1.47%, O=c1[nH]c2ccc(S(=O)(=O)N3CCN(S(=O)(=O)c4c(F)cccc4F)CC3)cc2[nH]c1=O -22%, O=S(=O)(NC1CCC(NS(=O)(=O)c2c(F)cccc2F)CC1)c1ccc2c(c1)OCCO2 (stereo not given) 3.43%, Cc1cc2c(s1)c1cnn(Cc3cccc(F)c3)c(=O)c1n2C 14.8%, O=C(O)c1cc(F)c(S(=O)(=O)N2CCN(S(=O)(=O)c3ccc4c(c3)OCCO4)CC2)cc1F 19.7%, O=S(=O)(c1ccc2nc(Cl)c(Cl)nc2c1)N1CCN(S(=O)(=O)c2c(F)cccc2F)CC1 17.4%, O=C(c1c(F)cccc1F)N1CCN(S(=O)(=O)c2ccc3c(c2)OCCO3)CC1 9.03%, O=S(=O)(c1ccc2c(c1)OCCO2)N1CCN(S(=O)(=O)c2ccccn2)CC1 -9.53%, Cc1cc2c(s1)c1cnn(Cc3cccc(Cn4ncc5c6sc(C)cc6n(C)c5c4=O)c3F)c(=O)c1n2C -9.29%, CCOC(=O)CCc1cc(F)c(S(=O)(=O)N2CCN(S(=O)(=O)c3ccc4c(c3)OCCO4)CC2)cc1F -4.06%, O=S(=O)(c1ccc2c(c1)OCCO2)N1CCN(S(=O)(=O)c2ccc3c(c2)OCCO3)CC1 4.7%, CS(=O)(=O)Nc1cccc(-c2cc(F)c(S(=O)(=O)N3CCN(S(=O)(=O)c4ccc5c(c4)OCCO5)CC3)cc2F)c1 -9.36%, Cc1cc2c(s1)c1cnn(Cc3c(F)c(F)cc(F)c3F)c(=O)c1n2C 9.56%, O=C(O)Cc1cc(F)c(S(=O)(=O)N2CCN(S(=O)(=O)c3ccc4c(c3)OCCO4)CC2)cc1F 19%, O=S(=O)(c1ccc2c(c1)OCCO2)N1CCN(S(=O)(=O)c2c(F)cccc2F)CC1 8.24%, C[C@@H]1CN(S(=O)(=O)c2c(F)cccc2F)CCN1S(=O)(=O)c1ccc2c(c1)OCCO2 12%, COc1ccc(S(=O)(=O)N2CCN(S(=O)(=O)c3ccc4c(c3)OCCO4)CC2)cc1 -6.87%, O=C(N1CCc2ccc(S(=O)(=O)N3CCN(S(=O)(=O)c4ccc5c(c4)OCCO5)CC3)cc2C1)C(F)(F)F -17.2%, C[C@H]1CN(S(=O)(=O)c2ccc3c(c2)OCCO3)CCN1S(=O)(=O)c1c(F)cccc1F 14.6%, O=C(O)/C=C/c1cc(F)c(S(=O)(=O)N2CCN(S(=O)(=O)c3ccc4c(c3)OCCO4)CC2)cc1F -16.2%, Cc1cc2c(s1)c1cnn(Cc3ccccc3F)c(=O)c1n2Cc1ccccc1F 21.1%, O=S(=O)(c1ccc2c(c1)OCCCO2)N1CCN(S(=O)(=O)c2c(F)cccc2F)CC1 4.66%, CCOC(=O)/C=C/c1cc(F)c(S(=O)(=O)N2CCN(S(=O)(=O)c3ccc4c(c3)OCCO4)CC2)cc1F -2.46%, Cc1cc2c(s1)c1cnn(Cc3ccc(F)cc3)c(=O)c1n2C 7.03%, Cn1c2cc(S(C)(=O)=O)sc2c2cnn(Cc3ccccc3F)c(=O)c21 23.4%, Cc1cc2c(s1)c1cnn(Cc3ccc(C(F)(F)F)cc3F)c(=O)c1n2C 9.47%, O=C(O)CCc1cc(F)c(S(=O)(=O)N2CCN(S(=O)(=O)c3ccc4c(c3)OCCO4)CC2)cc1F 2.14%, CC(C)c1cc2c(s1)c1cnn(Cc3ccccc3F)c(=O)c1n2C 2.22%, O=S(=O)(NC1CCN(S(=O)(=O)c2ccc3c(c2)OCCO3)CC1)c1c(F)cccc1F -0.701%, O=C1CN(S(=O)(=O)c2c(F)cccc2F)CCN1S(=O)(=O)c1ccc2c(c1)OCCO2 -4.39%, Cc1cc2c(s1)c1cnn(Cc3c(F)cccc3Cl)c(=O)c1n2C 12.7%, Cn1ccc2cc(S(=O)(=O)N3CCN(S(=O)(=O)c4c(F)cccc4F)CC3)ccc21 14.4%, Cc1cc2c(s1)c1cnn(Cc3ccc(Cl)cc3)c(=O)c1n2C -0.421%, COc1ccc(S(=O)(=O)N2CCN(S(=O)(=O)c3c(F)cccc3F)CC2)cc1 5.64%, O=S(=O)(c1ccc2c(c1)OCCO2)N1CCN(S(=O)(=O)c2cc(F)c(Br)cc2F)CC1 -15.8%, COCCCc1cc(F)c(S(=O)(=O)N2CCN(S(=O)(=O)c3ccc4c(c3)OCCO4)CC2)cc1F -12%, O=S(=O)(c1ccc2c(c1)OCCO2)N1CCN(S(=O)(=O)c2ccc3nc(Cl)c(Cl)nc3c2)CC1 28.8%, O=S(=O)(c1c(F)cccc1F)C1CCN(S(=O)(=O)c2ccc3c(c2)OCCO3)CC1 -23.9%, Cc1nc2ccc(S(=O)(=O)N3CCN(S(=O)(=O)c4c(F)cccc4F)CC3)cc2s1 11.1%
